The supplement of paper PMC10849652
About 8,800 targets were measured; listed, in parts, are those with a hit and a random draw of the rest. About 0.5% of all pairs of compound and target were hits.

The targets below were run with CS(=O)(=O)CCNCc1ccc(-c2ccc3ncnc(Nc4ccc(OCc5cccc(F)c5)c(Cl)c4)c3c2)o1 [lapatinib] (assay: log2 fold change, soluble protein after heating vs DMSO (PISA); higher = thermal stabilisation; K562 lysate, 10 uM; active = over 0.2 and 3.5 SD of the protein, either way, in both replicates (recomputed)).
Summary of the method: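 The values are log-two fold changes in thermal stability compared with solvent controls and come from duplicates. They were obtained by TMTpro 16plex LC-MS/MS, with channel sums equalised, on the supernatant after 21,000xg for 90 min. That supernatant came from crude K562 extract at 1 mg/mL protein treated with 10 μM compound for 30 min, heated for 3 min across 48°C-58°C, pooled and brought to 0.5% NP-40 at 4°C.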

UniProt Q16539, sequence (Q16539 whole entry, looked up): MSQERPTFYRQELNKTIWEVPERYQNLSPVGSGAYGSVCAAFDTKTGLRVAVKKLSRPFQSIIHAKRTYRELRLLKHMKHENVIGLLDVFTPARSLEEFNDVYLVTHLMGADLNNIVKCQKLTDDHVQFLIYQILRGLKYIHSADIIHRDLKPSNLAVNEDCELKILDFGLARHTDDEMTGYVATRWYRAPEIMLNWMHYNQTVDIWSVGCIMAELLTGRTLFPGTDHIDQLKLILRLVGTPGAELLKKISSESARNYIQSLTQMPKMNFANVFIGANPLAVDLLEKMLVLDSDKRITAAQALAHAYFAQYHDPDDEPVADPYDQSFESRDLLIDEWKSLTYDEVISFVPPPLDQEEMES
UniProt O00522, sequence (O00522 whole entry, looked up): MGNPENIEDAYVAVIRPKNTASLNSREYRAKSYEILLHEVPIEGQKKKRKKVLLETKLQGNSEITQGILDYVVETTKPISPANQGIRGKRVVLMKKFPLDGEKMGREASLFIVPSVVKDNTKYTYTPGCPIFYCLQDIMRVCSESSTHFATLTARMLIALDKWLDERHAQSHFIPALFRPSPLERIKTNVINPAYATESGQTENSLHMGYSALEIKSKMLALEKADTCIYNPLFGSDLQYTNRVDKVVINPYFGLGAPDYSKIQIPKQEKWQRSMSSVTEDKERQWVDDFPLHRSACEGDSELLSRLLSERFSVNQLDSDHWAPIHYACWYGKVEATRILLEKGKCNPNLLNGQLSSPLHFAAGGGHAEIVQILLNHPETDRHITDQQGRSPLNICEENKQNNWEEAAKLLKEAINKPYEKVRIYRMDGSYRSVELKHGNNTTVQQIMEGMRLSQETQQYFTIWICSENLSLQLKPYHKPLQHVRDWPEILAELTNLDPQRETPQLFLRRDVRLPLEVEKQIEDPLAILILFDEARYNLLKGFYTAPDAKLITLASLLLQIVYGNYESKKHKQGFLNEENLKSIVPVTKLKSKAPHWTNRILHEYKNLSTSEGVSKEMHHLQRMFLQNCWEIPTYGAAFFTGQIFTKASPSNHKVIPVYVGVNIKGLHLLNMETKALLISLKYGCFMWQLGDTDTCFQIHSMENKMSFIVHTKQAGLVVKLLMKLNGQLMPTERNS
UniProt P48059, sequence (P48059 whole entry, looked up): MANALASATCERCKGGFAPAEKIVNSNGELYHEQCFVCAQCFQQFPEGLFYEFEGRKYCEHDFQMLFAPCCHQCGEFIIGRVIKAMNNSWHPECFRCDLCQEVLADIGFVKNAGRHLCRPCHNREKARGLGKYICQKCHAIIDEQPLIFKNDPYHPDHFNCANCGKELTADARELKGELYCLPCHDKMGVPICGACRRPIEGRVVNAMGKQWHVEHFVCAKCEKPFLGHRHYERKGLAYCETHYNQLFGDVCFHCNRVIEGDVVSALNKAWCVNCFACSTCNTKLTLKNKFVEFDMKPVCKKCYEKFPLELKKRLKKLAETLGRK
UniProt Q8IWC1, sequence (Q8IWC1 whole entry, looked up): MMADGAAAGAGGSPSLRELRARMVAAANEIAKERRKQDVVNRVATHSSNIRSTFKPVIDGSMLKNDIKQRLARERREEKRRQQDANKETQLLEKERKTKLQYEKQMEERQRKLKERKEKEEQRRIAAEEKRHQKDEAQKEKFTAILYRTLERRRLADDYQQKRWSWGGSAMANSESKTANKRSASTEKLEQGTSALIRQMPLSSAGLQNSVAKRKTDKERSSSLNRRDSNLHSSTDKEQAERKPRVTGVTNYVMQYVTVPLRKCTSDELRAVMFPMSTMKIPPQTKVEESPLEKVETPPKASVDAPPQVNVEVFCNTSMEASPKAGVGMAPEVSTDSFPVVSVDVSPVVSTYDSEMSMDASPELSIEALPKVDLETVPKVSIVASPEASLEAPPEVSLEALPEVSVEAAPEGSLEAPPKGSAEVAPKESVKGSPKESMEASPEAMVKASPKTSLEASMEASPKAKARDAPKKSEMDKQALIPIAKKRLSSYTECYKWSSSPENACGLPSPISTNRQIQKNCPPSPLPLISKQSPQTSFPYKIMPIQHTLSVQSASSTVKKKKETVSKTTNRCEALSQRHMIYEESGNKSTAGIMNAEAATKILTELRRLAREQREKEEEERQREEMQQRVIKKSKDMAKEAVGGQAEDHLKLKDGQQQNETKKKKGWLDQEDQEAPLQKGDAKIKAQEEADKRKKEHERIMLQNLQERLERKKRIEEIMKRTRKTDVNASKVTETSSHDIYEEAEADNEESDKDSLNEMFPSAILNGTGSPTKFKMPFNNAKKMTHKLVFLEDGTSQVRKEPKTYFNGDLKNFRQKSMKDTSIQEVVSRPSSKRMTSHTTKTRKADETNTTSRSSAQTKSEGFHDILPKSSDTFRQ
UniProt Q16644, sequence (Q16644 whole entry, looked up): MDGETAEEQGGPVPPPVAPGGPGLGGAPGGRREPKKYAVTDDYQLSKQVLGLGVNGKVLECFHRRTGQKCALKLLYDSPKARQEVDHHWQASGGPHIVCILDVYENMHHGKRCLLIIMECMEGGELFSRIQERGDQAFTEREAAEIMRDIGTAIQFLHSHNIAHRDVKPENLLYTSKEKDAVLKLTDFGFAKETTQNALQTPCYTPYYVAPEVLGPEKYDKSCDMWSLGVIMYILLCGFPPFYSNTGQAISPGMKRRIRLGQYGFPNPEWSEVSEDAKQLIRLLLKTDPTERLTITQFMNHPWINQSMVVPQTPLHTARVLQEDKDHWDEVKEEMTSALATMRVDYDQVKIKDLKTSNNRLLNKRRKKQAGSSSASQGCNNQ
UniProt O95202, sequence (O95202 whole entry, looked up): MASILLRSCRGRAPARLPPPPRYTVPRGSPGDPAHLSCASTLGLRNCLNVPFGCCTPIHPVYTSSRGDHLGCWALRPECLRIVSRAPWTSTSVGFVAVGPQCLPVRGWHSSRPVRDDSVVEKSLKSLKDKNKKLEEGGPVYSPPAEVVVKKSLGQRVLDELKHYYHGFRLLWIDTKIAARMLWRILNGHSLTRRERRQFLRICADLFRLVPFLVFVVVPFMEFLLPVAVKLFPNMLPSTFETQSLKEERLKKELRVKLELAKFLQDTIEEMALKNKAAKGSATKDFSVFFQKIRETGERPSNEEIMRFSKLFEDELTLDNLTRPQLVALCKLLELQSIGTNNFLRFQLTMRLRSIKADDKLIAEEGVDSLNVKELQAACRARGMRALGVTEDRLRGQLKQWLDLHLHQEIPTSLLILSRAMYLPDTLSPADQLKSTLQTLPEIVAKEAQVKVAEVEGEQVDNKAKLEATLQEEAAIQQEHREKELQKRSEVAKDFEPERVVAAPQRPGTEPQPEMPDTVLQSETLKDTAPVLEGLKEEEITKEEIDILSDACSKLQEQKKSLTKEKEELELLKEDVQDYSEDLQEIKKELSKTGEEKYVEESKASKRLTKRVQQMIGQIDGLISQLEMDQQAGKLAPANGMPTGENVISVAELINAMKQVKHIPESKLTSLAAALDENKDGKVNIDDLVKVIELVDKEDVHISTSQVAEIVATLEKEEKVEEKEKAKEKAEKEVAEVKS
UniProt O14733, sequence (O14733 whole entry, looked up): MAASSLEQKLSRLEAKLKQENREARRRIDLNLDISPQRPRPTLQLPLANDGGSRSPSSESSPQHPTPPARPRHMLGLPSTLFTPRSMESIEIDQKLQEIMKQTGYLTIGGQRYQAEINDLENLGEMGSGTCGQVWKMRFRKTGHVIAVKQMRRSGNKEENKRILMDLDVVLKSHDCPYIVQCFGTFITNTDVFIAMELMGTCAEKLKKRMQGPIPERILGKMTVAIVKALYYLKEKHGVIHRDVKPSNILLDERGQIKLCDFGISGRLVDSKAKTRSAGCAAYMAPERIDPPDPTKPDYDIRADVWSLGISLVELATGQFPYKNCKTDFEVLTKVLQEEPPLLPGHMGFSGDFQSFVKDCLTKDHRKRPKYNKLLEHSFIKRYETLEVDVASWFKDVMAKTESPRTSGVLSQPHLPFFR
UniProt Q53G59, sequence (Q53G59 whole entry, looked up): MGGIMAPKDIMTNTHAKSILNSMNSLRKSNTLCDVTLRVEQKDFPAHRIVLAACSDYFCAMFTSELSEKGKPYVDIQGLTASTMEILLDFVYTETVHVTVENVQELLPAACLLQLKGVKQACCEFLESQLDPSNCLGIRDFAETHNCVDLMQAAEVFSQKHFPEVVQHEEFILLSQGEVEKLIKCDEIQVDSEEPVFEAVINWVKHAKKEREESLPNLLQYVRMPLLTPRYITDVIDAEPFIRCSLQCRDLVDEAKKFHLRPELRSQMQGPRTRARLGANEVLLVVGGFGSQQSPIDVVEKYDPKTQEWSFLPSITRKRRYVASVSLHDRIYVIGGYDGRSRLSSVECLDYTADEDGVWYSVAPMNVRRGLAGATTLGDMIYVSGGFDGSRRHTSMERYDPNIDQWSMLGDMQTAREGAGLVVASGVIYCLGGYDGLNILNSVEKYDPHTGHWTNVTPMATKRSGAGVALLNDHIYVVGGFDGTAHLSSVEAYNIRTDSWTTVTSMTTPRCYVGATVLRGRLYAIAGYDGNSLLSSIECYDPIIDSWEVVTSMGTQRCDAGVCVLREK
UniProt P27361, sequence (P27361 whole entry, looked up): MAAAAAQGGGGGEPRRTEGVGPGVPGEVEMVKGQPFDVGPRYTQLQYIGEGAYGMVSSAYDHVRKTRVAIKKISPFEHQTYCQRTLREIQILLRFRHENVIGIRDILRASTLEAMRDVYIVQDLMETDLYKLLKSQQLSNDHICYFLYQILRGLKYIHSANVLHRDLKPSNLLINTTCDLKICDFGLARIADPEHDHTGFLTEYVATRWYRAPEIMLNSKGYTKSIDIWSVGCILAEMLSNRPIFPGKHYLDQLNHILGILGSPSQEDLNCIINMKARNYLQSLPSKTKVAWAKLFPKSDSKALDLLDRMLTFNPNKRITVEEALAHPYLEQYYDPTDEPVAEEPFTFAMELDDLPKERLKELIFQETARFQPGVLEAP
UniProt O15243, sequence (O15243 whole entry, looked up): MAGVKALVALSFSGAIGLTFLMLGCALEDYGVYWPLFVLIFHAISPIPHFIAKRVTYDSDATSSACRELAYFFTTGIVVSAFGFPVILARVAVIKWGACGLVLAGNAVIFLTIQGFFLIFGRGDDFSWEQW

log2 fold change, inactive:
MAD2L1BP isoform 3 (UniProt Q15013) 0.017, MORF4L1 isoform 2 (UniProt Q9UBU8) 0.024, MCUB (UniProt Q9NWR8) 0.044, LPIN1 isoform 7 (UniProt Q14693) -0.052, MECR (UniProt Q9BV79) -0.028, MPZL1 (UniProt O95297) -0.006, MAPK14 (UniProt Q16539) -0.047, MAPK1 (UniProt P28482) -0.018, MARCHF6 (UniProt O60337) -0.039, KMT2A isoform 3 (UniProt Q03164) -0.07, MAP3K4 (UniProt Q9Y6R4) -0.02, MRPL19 (UniProt P49406) -0.026, MFF isoform 2 (UniProt Q9GZY8) 0.055, METTL21A (UniProt Q8WXB1) 0.004, KLHL12 isoform 2 (UniProt Q53G59) 0.023, MRPL35 (UniProt Q9NZE8) 0.051, LETM1 (UniProt O95202) -0.001, MAP7D3 (UniProt Q8IWC1) 0.033, KIF4A (UniProt O95239) 0.007, MLH1 (UniProt P40692) -0.006, LEPROT (UniProt O15243) -0.058, MAP2K2 (UniProt P36507) -0.048, MINDY1 isoform 3 (UniProt Q8N5J2) -0.002, LIMS1 isoform 3 (UniProt P48059) 0.002, LAMP1 (UniProt P11279) -0.033, KLC4 isoform 3 (UniProt Q9NSK0) -0.002, MAP2K7 isoform 4 (UniProt O14733) 0.004, LIG4 (UniProt P49917) 0.028, KRIT1 (UniProt O00522) -0.115, MAPKAPK3 (UniProt Q16644) 0, MAPK3 (UniProt P27361) -0.028, KLHL36 (UniProt Q8N4N3) -0.045, MCMBP isoform 2 (UniProt Q9BTE3) 0.154, MME (UniProt P08473) 0.025, MAP4 isoform 5 (UniProt P27816) -0.089, MAP4K5 (UniProt Q9Y4K4) -0.035, MAP2K5 (UniProt Q13163) 0.038, MAPK14 isoform 2 (UniProt Q16539) -0.008, LLGL1 (UniProt Q15334) -0.005
